For one assay, the target named is ATP2B3. Put plainly: pooled miR-30 sensor sort-seq; sequence = guide strand. The note with it: shRNA.
TTGACCAGAAAGATATTCTTGC showed a sensor-assay potency score (higher = more potent) of 0.31. For the sequence TTTATGAACTGAACACAGTTGA, the sensor-assay potency score (higher = more potent) amounted to 0.503. TTCTTTTGAACTCTTGGCCCTG displayed a sensor-assay potency score (higher = more potent) of -0.519. Same read-out and setting: the value for TTCCTCACCATGTCGTCCCGGT was -0.00689; that for TTTGTAAAGCTTGTCTTCCGGG was -0.371.

The target in the next assay is ATP2C2. Described as above. Particulars: shRNA.
Consider TCATCTTAAACACTTCTCCGAA, for which the sensor-assay potency score (higher = more potent) was -0.15. As for TTGTGCTTTGGGCTGGTCCTGA, the sensor-assay potency score (higher = more potent) was -0.105.

With TTCTGCTCTGAACTGAATGGAA, the sensor-assay potency score (higher = more potent) was -0.474. For TACGACATCACCAGGAACCAGT, the sensor-assay potency score (higher = more potent) was -0.544. In the case of TTGTACATGGTGCAGTAGCGGA, the sensor-assay potency score (higher = more potent) was -1.45. The same measure, in the same setting: the value for TAAGAGGAAAAACTGATCCGGT was -0.305.

Regarding TTCCTCTTCGTCCTTCTCCAGC, the sensor-assay potency score (higher = more potent) is -1.04. In turn, TCATCTTCACAGACACACCAGA came in with a sensor-assay potency score (higher = more potent) of -0.317. Still for that read-out and setting: the value for TTTAATATCACTTAAGTCCATC was -0.736. TAGAGGAACATGTGGTTCCTGA had a sensor-assay potency score (higher = more potent) of -0.803. TTAAACACTTCTCCGAACTGAG yielded a sensor-assay potency score (higher = more potent) of -0.019.

The target in another assay is ATP6V0A1. The assay is described as above. Particulars: shRNA.
As for TATAAGTAAACATCGGCCGTAC, the sensor-assay potency score (higher = more potent) is 0.244. In turn, TTGAATAACCAGACTCTGGGTA had a sensor-assay potency score (higher = more potent) of 0.472. On the same count and under the same terms, the value for ATAACAGACATCTTCATCTTAA was -0.304; that for TCTCTTTCTCAACAAATCGAAG was -1.57.

Regarding TTTATTGGTAGCAATGTTCCAA, the sensor-assay potency score (higher = more potent) amounted to 0.458.

TTTATTCTGGAACTCAACCCAG registered a sensor-assay potency score (higher = more potent) of -0.592.

On to TGACACAACAATAAGCAGCCTC, for which the sensor-assay potency score (higher = more potent) was -0.151. Take TTTCTGTCCAGAATACAACATT: the sensor-assay potency score (higher = more potent) is -0.792. TTATTCTGGAACTCAACCCAGT displayed a sensor-assay potency score (higher = more potent) of 0.03. The sequence TTATTGGTAGCAATGTTCCAAA showed a sensor-assay potency score (higher = more potent) of -1.08. The same measure, in the same setting: the value for TTATAAGTAAACATCGGCCGTA was -0.196. TTGGAGATCATCAATCCTGGTA showed a sensor-assay potency score (higher = more potent) of 0.0241. TTTCTCAACAAATCGAAGCTTT yielded a sensor-assay potency score (higher = more potent) of 0.0812. In turn, TTCCGCACTTTGATGAACCAGA came in with a sensor-assay potency score (higher = more potent) of -0.516.

Take AATACAACATTGAATAACCAGA: the sensor-assay potency score (higher = more potent) was -1.17. Same read-out and setting: the same measure for TAAGCATCTACTATGTTCTGAA: 0.161; for TTTTAATTCGGTCAGTTCCAGG: -1.24; for TCTAAGTCAATCATGTCCCGGG: 0.648. Consider TAAGTCACGAAACTGAACCTTT, for which the sensor-assay potency score (higher = more potent) is -0.177. The sequence TTGGAAAACATTCACATCTGGA displayed a sensor-assay potency score (higher = more potent) of 0.211. TTAAACAGCAGCATCCAAGGTA gave a sensor-assay potency score (higher = more potent) of 0.712. With TTTCTTCACATCTTCTAACTTC, the sensor-assay potency score (higher = more potent) is -0.0928. In turn, TTTCTGAGTCACATCTATGTTG gave a sensor-assay potency score (higher = more potent) of -0.762.

The values above are taken from the OligoGym collection.
Further: reference of the scale not given here.
